The structures appear in SMILES notation.

Data on 74 compounds can be found in ChEMBL document CHEMBL3988442, “University of Dundee, Small-Polar-MMV Screening Library” (2021).

The target of assay [1] is T1, Aspartate--tRNA(Asp/Asn) ligase (Mycobacterium tuberculosis (strain ATCC 25618 / H37Rv)) (UniProt P9WFW3). Further: in the data most compounds retested in dose-response had high values.
T1 sequence (whole entry): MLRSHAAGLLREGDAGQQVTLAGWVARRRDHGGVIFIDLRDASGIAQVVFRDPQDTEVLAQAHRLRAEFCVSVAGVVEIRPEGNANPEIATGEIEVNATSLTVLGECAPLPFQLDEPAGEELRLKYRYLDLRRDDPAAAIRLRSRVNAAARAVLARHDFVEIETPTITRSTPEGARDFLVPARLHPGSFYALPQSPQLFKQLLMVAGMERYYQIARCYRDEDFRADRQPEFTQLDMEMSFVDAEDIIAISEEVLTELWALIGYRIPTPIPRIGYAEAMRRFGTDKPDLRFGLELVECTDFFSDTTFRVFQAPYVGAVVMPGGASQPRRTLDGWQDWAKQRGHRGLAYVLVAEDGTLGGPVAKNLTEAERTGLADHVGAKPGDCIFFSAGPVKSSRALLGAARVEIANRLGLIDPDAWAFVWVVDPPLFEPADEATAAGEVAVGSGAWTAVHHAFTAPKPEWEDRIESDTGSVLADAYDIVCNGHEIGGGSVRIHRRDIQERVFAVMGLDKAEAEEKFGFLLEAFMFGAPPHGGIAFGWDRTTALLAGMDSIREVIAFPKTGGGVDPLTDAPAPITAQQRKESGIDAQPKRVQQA
The experiment in a line: Assay for Asp RNA synthetase-1 from Mycobacterium tuberculosis. The class given is functional. Details: scale not given: direction of the effect not stated beside the values. The conditions noted are these: 30 µM.

Assay [2] deals with Shiga toxin 2 (Escherichia coli O157:H7) (UniProt P09385+P09386). Description: E. coli 0.157:H7 Shiga Toxin SOP - stx2 screening assay. The assay is classed as functional. The conditions noted are these: 30 µM. The arrangement: scale not given: direction of the effect not stated beside the values.

As for `CC(C)N(C)Cc1cn2c(n1)CN(Cc1ccsc1)CC2`, the Percent Effect in assay [1] was 1.89%; in assay [2], -40.8%.
In the case of `CC(C)c1nc(C2CCCN2CC(=O)Nc2ccc(Cl)cn2)no1` (stereo not drawn), the Percent Effect is -6.33% in assay [1] and 9.53% in assay [2].
The matching figures for `Cc1nc(Nc2nccs2)cc(C2CCCN2C2CCOCC2)n1` (stereo not drawn): -3.08% and 3.58%.
The matching figures for `O=C(c1cccc2c1OCCO2)N1CCCC(n2ccnc2)C1` (stereo not drawn): -1.01% and 21.1%.
Consider `CC(C)(C)OC(=O)N1CCCC[C@H]1C(=O)NCc1nccs1`, for which the Percent Effect in assay [1] was -1.06%; in assay [2], -16.6%.
The corresponding values for `CN(C)CC1CN(Cc2coc(-c3ccccc3Cl)n2)CCO1` (stereo not drawn) are -5.66% and -26.4%.
The corresponding values for `COc1c(C2CCCN2CC(=O)Nc2nc(C)cs2)c(C)nn1C` (stereo not drawn) are -3% and -14.6%.
As to `Fc1ccccc1-c1noc2c1CN(CC1CC1)CC2`, the Percent Effect in assay [1] was -1.29%; in assay [2] it was -8.88%.
The matching figures for `Cc1cnc(CN2CCCC(c3cc(C(N)=O)[nH]n3)C2)o1` (stereo not drawn): 9.73% and 13.4%.
The matching figures for `CN1CCN(Cc2cccnc2)C2(CCN(c3ncc(F)cn3)C2)C1=O` (stereo not drawn): 4.87% and -19.6%.
The matching figures for `CN1CCCc2cc(NC(=O)N3CCOC(C(N)=O)C3)ccc21` (stereo not drawn): -0.684% and -77.6%.
For the compound `Cc1nccn1-c1cccc(C2CCCN(C(=O)c3cc[nH]n3)C2)n1` (stereo not drawn), the Percent Effect was -0.309% in assay [1] and -32.7% in assay [2].
The matching figures for `CC(C)NC(=O)NCCCc1cc(N)n(-c2ccccc2)n1`: -8.28% and -2.61%.
Regarding `Cc1ccc(NC2CCN(C(=O)COc3cccnc3)CC2)nn1`, the Percent Effect in assay [1] was -4.47%; in assay [2], -129%.
The matching figures for `COC(=O)c1ccc(N2CCN(CCN3CCOCC3)C(C)C2)cc1` (stereo not drawn): -8.26% and 32.4%.
The matching figures for `COc1ccc(C(=O)N2CCCC(CNS(C)(=O)=O)C2)cc1F` (stereo not drawn): 1.03% and 22.9%.
On to `Cc1cccnc1CN(C)CC1(O)CCCN(CC2CCCCC2)C1=O` (stereo not drawn), for which the results for the Percent Effect in assay [1] and in assay [2] were -0.871% and 2.24%, respectively.
The matching figures for `O=S(=O)(Nc1cnn(C2CCOCC2)c1)c1ccc2c(c1)CCO2`: 0.452% and -15.1%.
The matching figures for `Cn1nc2c(cc1=O)CN(CC(=O)Nc1ccc(Cl)cn1)CC2`: 48.3% and -4.57%.
In the case of `CN(C)C1CCN(C(=O)c2ccc(Cn3ccccc3=O)o2)CC1`, the Percent Effect was 1.63% in assay [1] and -10.4% in assay [2].
The corresponding values for `NC(=O)C1CN(C(=O)Nc2ccccc2N2CCCCCC2)CCO1` (stereo not drawn) are 0.991% and 7.25%.
The corresponding values for `CN(Cc1ccccc1)CC(O)Cn1cnc2ccccc2c1=O` (stereo not drawn) are -0.611% and -4.12%.
The corresponding values for `O=C(NCC1CC1)C1CN(C(=O)c2cccs2)CC12CCOCC2` (stereo not drawn) are 5.88% and 0.242%.
With `COc1ccc2c(c1)CCCN2Cc1nc2c(cnn2C)c(=O)[nH]1`, the Percent Effect in assay [1] is -4.23%; in assay [2], -5.78%.
The corresponding values for `O=C(NC1CCN(c2snc3ccccc23)CC1)C1CCC1` are 4.7% and -22.1%.
The matching figures for `COCC(=O)N1CC[C@@H](O)[C@@H]1Cc1ccccc1`: 4.62% and 3.46%.
The matching figures for `CCCc1cc(C(=O)N(C)Cc2cccc3ncccc23)n(C)n1`: -1.28% and -12.5%.
With `Cc1cccc2nc(C(=O)N3CCC(Nc4cccnn4)CC3)cn12`, the Percent Effect was -1.93% in assay [1] and 8.8% in assay [2].
The matching figures for `NC(=O)c1ccc(NC(=O)CCN2CCCC(N3CCCC3)C2)cc1` (stereo not drawn): -4.91% and 24.7%.
Take `Cc1cc(F)ccc1S(=O)(=O)NCc1cccc(C(=O)N2CCCC2)c1`: the Percent Effect was -1.3% in assay [1] and 30.6% in assay [2].
Turning to `CCn1cc(CN(C)S(=O)(=O)c2cc(Cl)ccc2Cl)cn1`, the Percent Effect is -5.08% in assay [1] and -51.4% in assay [2].
The corresponding values for `OC(CN1CCOCC1)CN1CCc2c(ncn2C2CC2)C1` (stereo not drawn) are -8.33% and -43.3%.
The matching figures for `Cc1ccc(NC2CCN(C(=O)c3c(C)noc3C)CC2)nn1`: -3.12% and 7.22%.
With `COCCO[C@H]1CCN(Cc2cccs2)[C@H]1Cc1cccnc1`, the Percent Effect in assay [1] is 0.0141%; in assay [2] it was 9.31%.
For the compound `Cc1nn(C)c2cn(C(C)C(=O)NCc3cccnc3)nc12` (stereo not drawn), the Percent Effect in assay [1] was -1.71%; in assay [2] it was -24.9%.
The matching figures for `CN(c1ccc(C(C)(C)C)cc1)S(=O)(=O)c1cc(C(=O)O)cs1`: 1.85% and 12.9%.
`O=C1NCC[C@]12CN(Cc1ccoc1)C[C@H]2c1ccccc1`: the Percent Effect in assay [1] was 1.06%; in assay [2], -14.1%.
The corresponding values for `O=C(CN1CCCCC1Cn1cncn1)NCCc1ccc(F)cc1` (stereo not drawn) are 3.25% and -5.15%.
The corresponding values for `CN(C)CCNC(=O)CNC(=O)N1CCc2c([nH]c3ccc(Cl)cc23)C1` are 6.71% and -77.4%.
The corresponding values for `CN(C)CCN1CCO[C@H]2CN(Cc3cnn(C)c3)C[C@H]21` are -1.31% and -7.4%.
Consider `CC(C)n1cc(CN2CCCN(C(=O)c3cc(Cl)c[nH]3)CC2)cn1`, for which the Percent Effect in assay [1] amounted to 5.29%; in assay [2] it was 3.9%.
The matching figures for `CCc1ncc(CNC2CC(=O)N(CCc3cccc(Cl)c3)C2)cn1` (stereo not drawn): -0.729% and -24.9%.
In the case of `O=C1CC(c2ccccc2)C2(CCN(Cc3ccccn3)CC2)N1` (stereo not drawn), the Percent Effect in assay [1] was 2.57%; in assay [2], -17.4%.
In the case of `COCCN1CCc2cc(C(=O)NCC3CC3)c(NC(C)C)nc2CC1`, the Percent Effect in assay [1] is 7.66%; in assay [2] it was 6.55%.
The matching figures for `CCN(CC)C1CCN(C(=O)NCc2c(C)noc2C)CC1`: 0.182% and -1.12%.
The matching figures for `CCOc1cc(/C=C/c2ncc(C(=O)O)s2)ccc1O`: 0.568% and -21.4%.
The corresponding values for `COCCN1C[C@@H]2CCCO[C@@H]2[C@H](NC(=O)c2cnccn2)C1` are 3.03% and -9.33%.
In the case of `O=C([C@H]1COC[C@H]2CN(C3CCCC3)C[C@H]21)N1CCCCO1`, the Percent Effect in assay [1] is 5.94%; in assay [2] it was -2.98%.
Turning to `CS(=O)(=O)N1CCC(C(=O)NCCNc2ncccn2)CC1`, the results for the Percent Effect in assay [1] and in assay [2] were -0.962% and -1.12%, respectively.
The matching figures for `Cc1nnc(N2CC[C@H]3C[C@@H](C(=O)NC4CCCC4)O[C@H]3C2)s1`: 0.29% and -4.68%.
The corresponding values for `CN1CCN(c2cc(CNC(=O)c3ccc(=O)n(C)c3)ccn2)CC1` are -4.9% and -0.684%.
The matching figures for `Cc1nc(C)n(CC2CCCN(CCNC(=O)OC(C)(C)C)C2)n1` (stereo not drawn): -2.36% and 7.06%.
In the case of `CCc1cc(O)nc(C2CCCN2C(=O)c2cccnc2)n1` (stereo not drawn), the results for the Percent Effect in assay [1] and in assay [2] were 2.54% and 2.33%, respectively.
The corresponding values for `c1ncn(CC2CCCCN2Cc2noc(C3CC3)n2)n1` (stereo not drawn) are 3.28% and 26%.
The corresponding values for `CCc1cnc(CN(C)C2CCN(CCc3cccs3)C2)o1` (stereo not drawn) are 2.92% and 23.3%.
The corresponding values for `Cc1nn(C)c(C)c1C1CCCN1C(=O)CCc1cscn1` (stereo not drawn) are -2.02% and 20.4%.
`Cc1ccc(CC(=O)NC(C)C(=O)N2CCS(=O)(=O)CC2)cc1` (stereo not drawn): the Percent Effect in assay [1] stood at 0.123%; in assay [2] it was 1.85%.
The corresponding values for `Cc1ccc(NC2CCN(C(=O)c3cc(C(N)=O)cs3)CC2)nn1` are 4.69% and 3.48%.
The corresponding values for `CN(Cc1nnc(C2CC2)n1C)C1CCN(Cc2ccccc2F)C1` (stereo not drawn) are -3.49% and -40.3%.
As to `CCC(CNC(=O)c1cc(OC)ccc1Br)N1CCc2ccccc2C1` (stereo not drawn), the Percent Effect in assay [1] is 4.47%; in assay [2], 9.68%.
The corresponding values for `Cc1cccc(-c2noc(CN3CCCC3Cn3cccn3)n2)c1` (stereo not drawn) are -8.22% and 28.6%.
The corresponding values for `COc1cc(CCC(=O)NC2CC2)ccc1OCC(F)(F)F` are 1.01% and 30.2%.
The matching figures for `CC(=O)N(C)CC(=O)Nc1cccc(N2CCN(CC3CC3)CC2)c1`: 7.12% and -14.8%.
Turning to `Cc1cc(C)n(C2CN(CC(=O)NCC(C)(C)N3CCOCC3)C2)n1`, the Percent Effect in assay [1] is -2.72%; in assay [2], -13.3%.
The corresponding values for `CSc1nccn1-c1cccc(C(=O)NCc2nnc(C)n2C)c1` are 4.52% and 19.7%.
On to `COc1ccc(CNCCc2cc(F)cc3c2OCOC3)cc1O`, for which the results for the Percent Effect in assay [1] and in assay [2] were 3.65% and -23.1%, respectively.
The matching figures for `Cn1ccc2ccc(C(=O)N3CCN(C(=O)N4CCOCC4)CC3)cc21`: -0.0331% and 7.14%.
Regarding `CC(C)c1nc(CN(C)C2CCN(Cc3nc(C4CC4)no3)C2)no1` (stereo not drawn), the results for the Percent Effect in assay [1] and in assay [2] were 5.06% and -26.4%, respectively.
With `N#Cc1ncn(CCC(=O)Nc2c(Cl)cccc2Cl)n1`, the Percent Effect in assay [1] was 6.68%; in assay [2], -17.7%.
The corresponding values for `Cc1cc(C(=O)N2C[C@@H]3COC[C@]3(COCc3cccnc3)C2)no1` are 0.918% and -6.54%.
The corresponding values for `Cc1nnc2n1CCN(Cc1csc(Cc3ccccc3)n1)C2` are -4.28% and 1.17%.
`Cc1cc(C)n(Cc2cccc(C(=O)NCCN3CCOCC3)c2)n1`: the Percent Effect in assay [1] is 5.71%; in assay [2] it was -69.3%.
The corresponding values for `O=C(c1ccc(-n2cccn2)nc1)N1CCC(Nc2cccnn2)CC1` are -2.94% and 26.9%.
In the case of `CCOC(=O)c1sc(NC(=O)CN(C)S(C)(=O)=O)c(C#N)c1C`, the Percent Effect in assay [1] is -4.94%; in assay [2], 2.91%.
